# An excerpt weighted towards active compounds, which were near 1.9% of everything screened.
# ERK EGF block: inhibitors of EGF-stimulated ERK signaling pathway | HEK293-V1b, EGF-stimulated phospho-ERK AlphaScreen | actives 0.41% (n = 130,000) | Potency, µM (titrated, usually from 11.5 µM), inactives show at the top dose activity change, negative = inhibition, usual class: inhibitors;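 also: plate controls were stimulated vehicle wells for no effect and unstimulated vehicle basal for full effect; nearly all actives have a fitted effect of over 55% in size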
#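 After overnight plating in 1% FBS, HEK293-V1b cells received test compound for half an hour, then a 5 min pulse of EGF (25 nM); ERK phosphorylation in lysates was read by bead-based AlphaScreen.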
# NPSR antagonist: neuropeptide S receptor (human) antagonism, cAMP; Q6W5P4; CHO-NPSR cells, cAMP TR-FRET, antagonist mode; Potency, µM (highest dose often 38.3 µM), for the others: at the top dose activity change, negative = inhibition, actives largely listed as inhibitors; actives 1% (n = 220,000); also: % is scaled to controls: 0 for no effect and ±100 for the full control effect; nearly all actives have a fitted effect of over 50% in size
# Target sequence (Q6W5P4 whole entry, looked up): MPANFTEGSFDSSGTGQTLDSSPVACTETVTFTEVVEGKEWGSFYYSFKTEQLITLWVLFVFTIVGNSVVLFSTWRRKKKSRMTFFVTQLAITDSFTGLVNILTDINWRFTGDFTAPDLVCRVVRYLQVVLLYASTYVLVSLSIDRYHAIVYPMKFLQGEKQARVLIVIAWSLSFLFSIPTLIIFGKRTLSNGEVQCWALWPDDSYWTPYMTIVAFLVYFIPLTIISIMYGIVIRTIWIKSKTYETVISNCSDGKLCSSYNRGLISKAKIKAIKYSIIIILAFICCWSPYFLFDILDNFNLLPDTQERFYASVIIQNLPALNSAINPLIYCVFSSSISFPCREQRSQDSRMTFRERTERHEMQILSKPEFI
# HTT aggregate: reduces HttQ103-GFP aggregates in PC12 cells; PC12 HttQ103-GFP aggregates, Acumen cytometry, 40 h; Potency, µM (series often up to 46.1 µM), for inactives: top-dose activity change, negative = inhibition, usual class: inhibitors; actives 1.1% (n = 220,000); also: % is scaled to controls: 0 for no effect and ±100 for the full control effect; nearly all actives have a fitted effect of over 60% in size
#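 Read-out: GFP aggregate count by laser scanning cytometer (488 nm excitation, 500-530 nm emission, 1–25 µm objects >6 SD above background). Cells: PC12, inducible HTTex1-Q103-GFP, 100 nM tebufenozide; compounds titrated.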
# IMPase Li inh: cell-permeable IMPase inhibitors with lithium potentiation | CHO-M1 cells, IP1 TR-FRET (IP-One), carbachol + lithium | Potency, µM (highest dose often 59.4 µM), for the others: at the top dose activity, negative = IMPase inhibition, usual class: inhibitors | actives 0.35% (n = 210,000);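 also: IP1 builds up when IMPase is blocked and the TR-FRET signal falls; plate controls were basal vehicle for no effect and high inhibitor control for full effect; nearly all actives have a fitted effect of over 50% in size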
#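 Test compounds were applied to CHO-M1 cells previously cultured for 16–30 h at 2000 per well. A small lithium amount accompanied them; after 30 min at 37C, IP1 was quantified by TR-FRET.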
# HTT cytoprotect: cytoprotection in Huntington HTT-Q103 PC12 cell model; PC12 HTT-Q103 induced, cytoprotection, ATP luminescence, 40 h; Potency, µM (highest dose often 56.4 µM), for inactives: cytoprotection (ATP increase), most hits filed as activators; actives 0.14% (n = 230,000); AID 1471; also: % of control where 0% means no effect; nearly all actives have a fitted effect of over 45% in size
#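 Rat PC12, Q103 Htt exon1-GFP fusion, ecdysone promoter; tebufenozide inducer 100 nM final; compound titration; qHTS, 1500 cells/well; ATPlite luminescent read.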
# The depositor's hits bear a star; ? = inconclusive; · = no result given; [ ] = dose if it differs, or a comment. Calls follow the shape of the dose curve; as a rule, active = well fitted curve in the direction sought with a large enough effect; inconclusive = small, poorly fitted or top-dose-only effect, or another doubt; inactive = no such curve, though single readings can be large; an effect the other way counts as inactive or inconclusive. Potency is read from the fitted curve at half-maximal effect.
SMILES,ERK EGF block,NPSR antagonist,HTT aggregate,IMPase Li inh,HTT cytoprotect
CC1CCCCC1n1c(=S)[nH]c2ccccc2c1=O (centres undefined),·,?,20µM*,·,-2.0%[0.074 µM]
COc1ccc(S(=O)(=O)Nc2cccc(Cl)c2)cc1OC,·,-14.9%[46.1 µM],-0.1%,6.3%[38.3 µM],-16.9%
CC(C)[C@H](O)CC[C@@H](C)C1CC[C@H]2C3CC=C4C[C@@H](O)CC[C@]4(C)C3CC[C@]12C (some centres undefined),·,·,·,4.2%,-39.6%
O=C1CCCC=C1[C@@H](O)CCOCc1ccccc1,·,·,·,·,-4.9%[10 µM]
C/C(=N\N1C(=O)c2ccccc2NC1c1ccco1)c1ccccc1O (centres undefined),-13.5%,-38.2%,7.08µM*,8.9%,-183.9%
N#Cc1ccccc1-c1ccc2ncnc(NCc3cccs3)c2c1,·,·,·,?,-33.2%
O[C@@H](c1cc(C(F)(F)F)nc2c(Cl)cc(Cl)cc12)C1CCCCN1 (some centres undefined),·,·,·,-1.9%,·
CCc1nnc(NC(=O)c2cccc(C(=O)Nc3nnc(CC)s3)n2)s1,-10.6%,?,0.891µM*,10.2%,-79.5%[0.074 µM]
CC(C)(C)C(=O)C(Oc1ccc(Cl)cc1)n1ccnc1 (centres undefined),·,·,-3.5%,·,-231.0%
CC(C)c1ccc(N2C(=O)CC(Sc3nc4ccccc4o3)C2=O)cc1 (centres undefined),·,-24.5%[46.1 µM],3.55µM*,2.0%[38.3 µM],-148.3%
Cc1ccccc1CN1CCN(CC(=O)NCc2ccccc2)C1=O,·,-9.2%[46.1 µM],-3.0%,16.1%[38.3 µM],4.47µM*
C=CC(C)(C)c1[nH]c2ccccc2c1C1=C(O)C(=O)C(c2c[nH]c3c(CC=C(C)C)cccc23)=C(O)C1=O,-10.7%,·,·,23.2%,3.5%
CC(=O)O[C@@H]1C[C@]2(C)[C@H](C[C@@H](O)[C@H]3[C@@]4(C)CC[C@@H](O)[C@@H](C)[C@@H]4CC[C@@]32C)/C1=C(\CCC=C(C)C)C(=O)O,·,·,·,·,7.1%[1.9 µM]
O=C(N/N=C/c1ccccc1[N+](=O)[O-])c1ccc2c(c1)OCCO2,-4.1%[57.5 µM],-10.9%,-15.7%[9.22 µM],·,-91.6%[10 µM]
N=c1ccn2c(n1)O[C@@H]1[C@H](O)[C@H](CO)O[C@@H]12,-2.3%,·,·,4.2%,-79.4%[1.9 µM]
S=C([S-])NCCNC(=S)[S-].[Zn+2],·,·,·,20.4%,?
Oc1ccccc1-c1nc(NCc2ccco2)c2ccccc2n1,·,-24.2%[46.1 µM],-18.7%,33.0%[38.3 µM],-21.7%
NC(N)=NCC1COc2ccccc2O1 (centres undefined),·,·,-4.0%,·,-4.7%
CCN(CC)c1ccc2cc(C(C)=O)c(=O)oc2c1,·,-10.9%[46.1 µM],-2.4%,0.6%[38.3 µM],-19.9%
O=c1c2c3nc4ccccc4nc3n(Cc3ccccc3)c2ncn1Cc1ccco1,·,10µM*,?,12.3%[38.3 µM],-17.8%[0.074 µM]
Cc1ccc(OCc2nnc(SCC(=O)N3CCOCC3)n2C)cc1,·,-6.2%[46.1 µM],4.5%,12.1%[38.3 µM],12.6µM*
CN1CCN(C(=O)c2cc(-c3ccc(O)cc3)on2)CC1,·,·,·,·,-16.5%
Cc1ccc(NC(=O)Nc2nnc(-c3ccncc3)s2)cc1C,-0.6%,6.0%,-14.3%[9.22 µM],5.5%,-24.7%[10 µM]
O=C(OCc1ccccc1F)c1ccc2c(c1)-c1ccccc1C2=O,·,-25.3%[46.1 µM],0.794µM*,8.8%[38.3 µM],-6.7%
CCCc1nc(SCC(=O)N2CCC(Cc3ccccc3)CC2)c2c(=O)n(C)c(=O)n(C)c2n1,·,?,25.1µM*,51.1%[38.3 µM],-25.5%
SMILES,ERK EGF block,NPSR antagonist,HTT aggregate,IMPase Li inh,HTT cytoprotect
COc1ccccc1Cn1c(=O)c2ccccc2n2c(Sc3ncnc4sccc34)nnc12,·,-23.4%[46.1 µM],?,3.2%[38.3 µM],1.58µM*
COc1ccc(N2CCC(CNC(=S)Nc3cc(C)ccc3C)C2)cc1 (centres undefined),14.1µM*,-51.7%,-22.7%[9.22 µM],·,33.2%[10 µM]
COc1ccc(-c2coc3cc(O)ccc3c2=O)c(O)c1O,-1.0%,·,·,11.5%,-28.8%
COCCn1c(=O)c(-c2ccccc2)nc2cnc(N3CCNCC3)nc21,-4.4%,·,·,-2.6%,?
COc1ccc(/C=C/c2cc(-c3ccc(C)cc3)o[n+]2C)cc1,·,9.2%[46.1 µM],4.47µM*,5.3%[38.3 µM],-69.1%
CCOc1cc(/C=C2/C(=N)N3OC(C)=CC3=NC2=O)ccc1OCCOc1ccccc1,·,10µM*,1.8%,-3.9%[38.3 µM],-27.4%
CCN1CCN(Cc2ccc(NC(=O)c3ccc(C)c(NC(=O)c4nccnc4N)c3)cc2C(F)(F)F)CC1,?,-3.6%,2.82µM*,·,4.3%[10 µM]
COc1cc(O)c(C(CCN2CCN(c3ccccc3)CC2)c2ccc(N(C)C)cc2)c(OC)c1 (centres undefined),17.8µM*,-26.7%,-32.3%[9.22 µM],·,-9.5%[10 µM]
O=C(COC(=O)c1cc(-c2ccc(Cl)s2)nc2ccccc12)NCc1ccco1,·,?,-6.6%,?,-47.0%
N#Cc1ccc(CS(=O)(=O)c2ccccc2)cc1,-2.8%,·,·,13.3%,-0.9%
CC1=C(CO)C(=O)OC([C@@H](C)C2CC[C@H]3C4C[C@H]5O[C@]56[C@@H](O)C=CC(=O)[C@]6(C)C4CC[C@]23C)C1 (some centres undefined),5.1%[57.5 µM],5.01µM*,?,·,3.55µM*
CCOc1ccc(N=C2NC(=O)S/C2=C\c2ccc(N(C)C)cc2)cc1,·,-23.7%[46.1 µM],22.4µM*,0.6%[38.3 µM],-88.3%
CC(C)c1ccc(C2C(C#N)=C(N)N3C(=C2C#N)Sc2ccccc23)cc1 (centres undefined),·,7.94µM*,6.8%,-14.4%[38.3 µM],3.8%
CCOC(=O)C1=C(C)C(c2cccc(Oc3ccccc3)c2)NC(=S)N1 (centres undefined),5.4%,-43.7%,?,15.4%,·
CC(=O)NC(c1ccco1)c1ccc2cccnc2c1O (centres undefined),·,-5.6%[46.1 µM],3.55µM*,1.1%[38.3 µM],-27.0%
Cc1cc(C=O)c(C)n1-c1ccc(Oc2ccc([N+](=O)[O-])cn2)cc1,?,-14.7%,22.4µM*,23.9%,·
COc1ccc(C(=O)Oc2cccc(Nc3ncnc4ccccc34)c2)cc1OC,25.1µM*,-6.8%,?,23.5%,·
CO[C@H]1C[C@@H]2CC[C@@H](C)[C@@](O)(O2)C(=O)C(=O)N2CCCC[C@H]2C(=O)O[C@H]([C@H](C)C[C@@H]2CC[C@@H](O)[C@H](OC)C2)CC(=O)[C@H](C)/C=C(\C)[C@@H](O)[C@@H](OC)C(=O)[C@H](C)C[C@H](C)/C=C/C=C/C=C/1C,·,·,-20.7%,·,-51.5%

# High-throughput results (PubChem)
